Experimental data: ChEMBL document CHEMBL4513216, “Probing the Open Global Health Chemical Diversity Library for Multistage-Active Starting Points for Next-Generation Antimalarials” (ACS Infect Dis, 2020)
Among all 69,000 compounds or so, about 8,600 (12%) showed an effect of 50% or more. The sample as a whole holds a higher share of strong results than the screen did.

System: Plasmodium berghei
Assay: Screen against P. berghei liver stage (PbLuc), transformed with Luciferase, at 10uM
Assay type: functional, HepG2
Details: tested at 10 uM

SMILES	INHIBITION
CCc1ncc2c(n1)CN(Cc1nc(-c3ccccn3)no1)CC2	47.1%
COCC(=O)Nc1ccnn1-c1ccc(Cl)cc1	64.3%
CC(C)CC(CO)NC(=O)NCc1csc(N(C)C)n1 (stereo not given)	-5.1%
COCCN1CCc2ncnc(OC(C)C)c2CC1	37.5%
COc1ccc(CN2CC(O)CN(C(=O)C3CCC3)CC2=O)cc1 (stereo not given)	41.1%
O=C(O)c1ccc(-c2cscn2)cc1	-36.1%
O=C(c1ccccc1)N1CCC[C@]2(C[C@@H](OCc3ccncc3)CO2)C1	-13.7%
O=C(NC[C@H]1OC[C@@H](NC2COC2)[C@@H]1O)Nc1ccccc1	12.4%
Cc1ccccc1C1CCN(CCn2cc(-c3nccs3)nn2)C1 (stereo not given)	4.15%
CCc1cnc(CN(C)C(=O)NC2CCN(CC3CC3)C2)s1 (stereo not given)	39.2%
CS(=O)(=O)NCc1nnc2n1CCN(Cc1cccs1)CC2	34.6%
Cc1nn(C)c(N(C)C)c1CNCC(O)COc1ccccc1 (stereo not given)	-56.9%
O=C(C1CC(c2cccc(F)c2)=NO1)N1CCc2ccccc21 (stereo not given)	-12.2%
COCCN1Cc2ccccc2C2(CCN(S(C)(=O)=O)CC2)C1	-21.1%
Cc1cc(C)n(CC2CCCCN2C(=O)c2ccc(C(N)=O)cc2)n1 (stereo not given)	-10.6%
CC(C)N(C)Cc1nnc2n1CCCN(S(=O)(=O)C1CC1)C2	36.4%
Cc1nc([C@@H]2C[C@H]3CN(Cc4ccc5c(c4)OCO5)C[C@H]3O2)no1	29.4%
Cc1nc(CO[C@H]2CN(C(=O)c3cccnc3)[C@@H]3COC[C@H]23)cs1	51.2%
CC(C(N)=O)N(C)CCCc1cc(-c2ccc(F)cc2)n(C)n1 (stereo not given)	-52.5%
Cc1nc(CN2CCc3c(nc(C4CC4)n3C)C2)nc2ccccc12	74.1%
COc1cc(F)ccc1N(C)Cc1ccncc1	-24.9%
O=C1CSC(c2ccc(O)cc2)c2c(n(C3CCOCC3)[nH]c2=O)N1 (stereo not given)	60.1%
CC(C)(C)n1ncc(NCCc2ccccc2C(F)(F)F)c(Cl)c1=O	76.6%
Cc1nn(C)c(C)c1CN(Cc1cccn1-c1ncccn1)C(C)C	-30.5%
O=C(CCCN1CCCCC1)N1CCN(C(=O)c2nc[nH]n2)CC1	-15.5%

SMILES	INHIBITION
CCN(CC(=O)NC(C)(C)C)Cc1cccc2c1OCCO2	23.3%
Cc1ncc2c(n1)CCN(CCCc1nc3ccccc3o1)C2	-65.2%
COCC(=O)N1CCC(=O)N(C2CCCC2)Cc2cc(F)ccc21	-13.3%
Cn1cnc(S(=O)(=O)N2C[C@H]3CN(Cc4ccccn4)C[C@H]3C2)c1	76.4%
CCCN(CCc1ccccn1)C(=O)CCc1cnn(C)c1	65.2%
O=C(O)c1ccc(CC2CCN(Cc3ccc(-c4cc[nH]n4)o3)C2)cc1 (stereo not given)	67.8%
CCC(C(=O)NCCc1nc(C)cc(C(F)(F)F)n1)n1cccn1 (stereo not given)	57%
CSc1nc2cc(C)n(CC(N)=O)c2c(=O)n1CC(C)C	42.3%
O=C(c1ccc(O)cc1)N1C[C@@H]2OCCN(c3ncccn3)[C@@H]2C1	-15.2%
Cc1cncc(C(=O)N2CCN(c3cnn(C)c(=O)c3)CC2)c1	-5.52%
CSc1ccc(CN(C)Cc2noc(C(C)(C)C)n2)cc1	56.9%
CN(C)C(=O)C1CN(Cc2ccsc2)CCN(S(C)(=O)=O)C1 (stereo not given)	20.8%
CNC(=O)Cn1cc(Nc2cccc(F)c2C#N)cn1	-0.514%
CNC(=O)Cc1coc(-c2ccc(F)cc2)n1	48.1%
COc1cc(C)nc(N2CCN(C(C)c3nc(C)no3)CC2)n1 (stereo not given)	-72.5%
CCC(C)N(Cc1cccnc1)C(=O)c1ccc(OC)cc1O (stereo not given)	32.9%
Cc1ccsc1CN(Cc1ccccn1)CC(C)C	-21.5%
Cc1ccc(C(=O)N(C)Cc2ccc(Br)o2)c(=O)[nH]1	38.6%
CNC(=O)[C@@]12CCO[C@@H]1CCN(S(=O)(=O)c1ccccc1F)C2	52%
NCc1cnn(-c2ccccc2C(=O)NCc2ccccn2)c1	53.2%
CN(CC1CCOC1)S(=O)(=O)c1cccc(C(=O)N2CCCCCC2)c1 (stereo not given)	-7.57%
CN1C(=O)CCC12CCC(NC(=O)NCc1cccnc1)CC2 (stereo not given)	28.5%
CCc1nc(CCn2ccnc2-c2nccn2C)no1	65.6%
CCN(CC)C(=O)NC(C)c1ccc(Oc2cccnc2)c(F)c1 (stereo not given)	36.3%
CNc1ncc(C(=O)N2CCCC(CO)(CCCOC)C2)cn1 (stereo not given)	31.3%

SMILES	INHIBITION
CC(=O)N1CCCC2(C1)CN(c1ncc(C)cn1)CCO2 (stereo not given)	-5.63%
O=S1(=O)NC(C2CCCN(S(=O)(=O)N3CCCC3)C2)=Nc2ccccc21 (stereo not given)	4.535%
COCCN1C(=O)C2(CCN(CC3CC3)CC2)c2ccccc21	55.7%
c1ccc2c3c([nH]c2c1)C(c1nn[nH]n1)CCC3 (stereo not given)	26.4%
O=C(COc1ccc(F)cc1)N1CCCSCC1CN1CCOCC1 (stereo not given)	25.3%
O=C(NCCc1cc(N2CCOCC2)nc(N2CCCC2)n1)C1CC1	15.548%
O=C(Nc1cccc2c1CCCC2)c1cccnc1N1CCCNCC1	53%
Cn1cc(CN2C[C@@H]3COC[C@]3(C(=O)NCc3cccs3)C2)cn1	28.3%
COc1ccc(NC(=O)CN2CCS(=O)(=O)CC2)cn1	-2.55%
Cc1cccc(CC(=O)N2CCCC(c3n[nH]c4nccnc34)C2)c1 (stereo not given)	50.8%
Cc1ccsc1C(=O)N1CCC2(CC1)C(=O)N(C)CCN2CC1CC1	4.08%
c1cnn(CC2CCCCN2c2ncnc3ccsc23)c1 (stereo not given)	14.75%
c1ccc(CNc2ncc(CN3CC[C@@H]4CC[C@H](C3)N4)cn2)cc1	30.3%
Cc1n[nH]c(C)c1C1COCCN1C(=O)Cc1ccccc1F (stereo not given)	83.4%
COCCCNC(=O)Cc1cc(-c2ccc3c(c2)OCO3)on1	65.7%
O=C(Nc1ccc(I)cc1C(=O)NCCN1CCOCC1)c1cccs1	25.4%
CCN1CCN(c2ncc(-c3cc(C)no3)c(-c3ccoc3C)n2)CC1	48.9%
COCc1cc(NCC(F)(F)F)n2nccc2n1	7.24%
CCS(=O)(=O)N1CCC2(CCCN(Cc3ccc(F)c(F)c3)C2=O)C1 (stereo not given)	39.4%
CCc1nc2c(c(NC3CCC3)n1)CCN(C(=O)CO)CC2	53.2%
Cc1ccsc1CNC(=O)NC(C)c1ccc2c(c1)CCC(=O)N2 (stereo not given)	-121%
Cc1cnc(CN(C)C2CCN(CCCc3cnn(C)c3)C2)o1 (stereo not given)	48.2%
Cc1ccc(OCCCSC2=NCCN2)cc1	39.1%
CC(C)c1noc(C(C)N2CCN(c3ccc(C#N)cn3)CC2)n1 (stereo not given)	45.9%
CNC(=O)CN1CCC(CN(C)CCSc2ccccc2)CC1	-70.7%

SMILES	INHIBITION
O=C(c1ccc(O)cn1)N1CCOC(Cc2cccc(C(F)(F)F)c2)C1 (stereo not given)	-9.29%
CCOCC1CN(C)Cc2cnn(CC3CCCC3)c21 (stereo not given)	36.8%
Fc1ccc(Cn2ncc3c2CN(c2ncccn2)C3)cc1	-1.91%
COc1ccccc1C(NCc1ccc(SC)cc1)c1nccn1C (stereo not given)	29.06%
CN(C)CCO[C@@H]1CC[C@H]2[C@H]1OCCN2C(=O)COc1ccccc1	22.2%
CCC1c2cccn2CCN1C(=O)c1ccno1 (stereo not given)	-48.4%
Fc1cnc(N2CCCC3(CCN(Cc4ccco4)C3)C2)nc1 (stereo not given)	-3.88%
Cc1cc(N)nc(C2(C)CCCN2C(=O)c2cnccn2)n1 (stereo not given)	17.1%
CC(C)c1nnc2n1CC(CNCc1ccc3c(c1)OCCO3)CC2 (stereo not given)	17%
O=C(N[C@H]1CN[C@H]2CCCO[C@H]21)c1cscn1	1.81%
CC(=O)N1CCC2(CCN(Cc3cccc(F)c3)CC2)CC1	-12.1%
CCOc1cc(F)ccc1NC(=O)N(C)Cc1cnn(C)c1	4.71%
CC(O)CN1CCC(CNCc2ccccc2C(F)(F)F)CC1 (stereo not given)	0.24%
CC/N=c1\nc(NCC)nc2n1C(O)(Nc1cc(C)ccc1C)CS2 (stereo not given)	-21.3%
Cn1ccnc1S(=O)(=O)C(C(=O)N1CCCCC1)c1ccccc1 (stereo not given)	28.1%
Cc1nccc(CN2CC[C@@]3(CCCN3Cc3ccccc3)[C@@H](O)C2)n1	39.7%
CC(C)[C@H]1COC(=O)N1CC(=O)N1CCCN(C(=O)c2ccoc2)CC1	52.1%
CCOCC1CN(C(=O)c2cscn2)Cc2nnn(CC3CC3)c21 (stereo not given)	13.6%
CS(=O)(=O)N1CCCC12CCCN(C(=O)c1ccncc1)C2 (stereo not given)	10.7%
O=C(CSc1nncs1)N1CCN(Cc2ccc(Cl)cc2)CC1	87.2%
Cc1ccc(CNC(=O)CN2CCCC(Cn3cncn3)C2)cc1 (stereo not given)	31.8%
NC(=O)COc1ccc(CNCc2ccc(F)c(F)c2)cc1	-33.2%
Cc1nc(NCc2cccnc2)c2c(n1)c(C)nn2C	1.81%
CC(C)COC1CC2(CCN(Cc3nccn3C)CC2)C1	31.6%
Cc1cc(N(C)C)nc(C2COCCN2Cc2csc(C)n2)n1 (stereo not given)	39.3%
